Hits are enriched below; roughly 17% of the tested compounds scored in any of these assays.
ATXN2 expr inh – Primary qHTS for Inhibitors of ATXN expression; HEK-293 ATXN2-luciferase reporter, luminescence, 24 h; Potency, µM (highest dose often 57 µM), without a hit: at the top dose activity change, negative = inhibition, most hits filed as inhibitors; 360,000 compounds, 0.72% hits; AID 1745845, 2022; note: % is set by controls: 0 for no effect and ±100 for the full control effect; nearly all actives have a fitted effect of over 55% in size
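qHTS (up to 57 uM final) was run with 24 h compound exposure of reporter cells at 37 °C. Each well was multiplexed: SteadyGlo luminescence measured ATXN2-luciferase expression after a fluorogenic Gly-Phe-AFC viability readout (25 uM final).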
DT40 TDP1 no CPT – qHTS for Inhibitors of human tyrosyl-DNA phosphodiesterase 1 (TDP1): qHTS in cells in absence of CPT. DT40 Tdp1-/- hTDP1 cells, no CPT, ATP luminescence, 48 h. Potency, µM (titrated, usually from 46.2 µM), inactives show at the highest dose activity change, negative = growth inhibition, most hits filed as inhibitors. 420,000 compounds, 15% hits. AID 686978, 2013; note: % is set by controls: 0 for no effect and ±100 for the full control effect; nearly all actives have a fitted effect of over 55% in size
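No-CPT arm: Tdp1-/-;hTDP1 DT40 cells (400/well) plus compounds, incubated ≥48 hr at 37 °C. Readout CellTiter-Glo luminescence.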
DT40 TDP1 CPT – qHTS for Inhibitors of human tyrosyl-DNA phosphodiesterase 1 (TDP1): qHTS in cells in presence of CPT | 420,000 compounds, 12% hits | Potency, µM (titrated, usually from 46.2 µM), for inactives: at the top dose activity change, negative = growth inhibition, actives largely listed as inhibitors | chicken DT40 Tdp1-/-;hTDP1 cells + 20 nM CPT, ATP luminescence, 48 h; note: % is set by controls: 0 for no effect and ±100 for the full control effect; nearly all actives have a fitted effect of over 55% in size
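Chicken DT40 Tdp1-/- cells complemented with human TDP1, 400 cells/well, exposed to compounds plus 20 nM camptothecin for at least 48 h at 37 C; viability read as ATP content by CellTiter-Glo luminescence.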
HepG2 tox – qHTS for Inhibitors of TGF-b: Cytotox Counterscreen; HepG2 CAGA-GFP viability, ATP luminescence, 18 h; Potency, µM (highest dose often 46.1 µM), inactives show at the highest dose activity change, negative = cytotoxicity, hits mostly cytotoxic; 410,000 compounds, 0.76% hits
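HepG2 CAGA-GFP cells (1000/well, DMEM with 1% FBS) received compound, then TGF-beta at 500 pg/mL final, and were incubated 18 hours at 37 degrees C. Viability was read by CellTiter-Glo luminescence. Media-only wells were set as complete cell-killing and DMSO as no toxicity.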
S2 tox – Viability Counterscreen for Primary qHTS for Inhibitors of ATXN expression. S2 cells (HEK-293 line with an ATXN2-luciferase reporter) viability, CellTiter-Fluor protease fluorescence, 24 h. 400,000 compounds, 0.49% hits. AID 651635, 2014. Potency, µM (titrated, usually from 56.7 µM), hits mostly cytotoxic; note: nearly all actives have a fitted effect of over 40% in size
TGFb inhibitor – qHTS for Inhibitors of TGF-b; HepG2 CAGA-GFP TGF-b/SMAD3 reporter, GFP fluorescence, 18 h; TGF-beta stimulated, 500 pg/mL final; Potency, µM (doses to about 46.1 µM), for the others: at the highest dose activity, negative = inhibition, hits mostly inhibitors; 410,000 compounds, 1.2% hits; AID 588855, 2011; note: % is set by controls: 0 for no effect and ±100 for the full control effect; nearly all actives have a fitted effect of over 65% in size
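Inhibition was scored as loss of TGF-beta-induced (500 pg/mL final, 18 hours, 37 degrees C) GFP in HEPG2 cells carrying a CAGA-GFP reporter, in DMEM with 1% FBS. Well GFP was summed per cell; Activity was normalised to unstimulated and stimulated DMSO wells, then concentration-response fitting.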
* marks the source's active call; other numbers are inactive results; i = inactive; ? = inconclusive; nt = no result given; [ ] = dose if it differs, or a comment. Calls come from the whole dose curve; as a rule, active = well fitted curve in the direction sought with a large enough effect; inconclusive = small, poorly fitted or top-dose-only effect, or another doubt; inactive = no such curve, though single readings can be large; an effect the other way counts as inactive or inconclusive. Potency is the fitted concentration of half-maximal effect.

SMILES | ATXN2 expr inh | DT40 TDP1 no CPT | DT40 TDP1 CPT | HepG2 tox | S2 tox | TGFb inhibitor
O=c1c(Oc2ccccc2)coc2cc(O)cc(O)c12 | 8.3% | -8.9% | -3.8% | 6.5% | i | 21.2%
CCOc1cc(C(=O)NCc2ccc3c(c2)CCN3C(=O)c2ccc(F)cc2)cc(OCC)c1OCC | nt | 25.9µM* | ? | -24.6% | nt | 0.4%
COc1cc(OC)nc(Nc2nc(C(N)c3ccccc3)cs2)n1 (centres undefined) | 8.9% | ? | ? | -5.7% | i | 38.8%
Cc1nc(N2CCC(C)CC2)c2c(C)c(C(=O)Nc3ccc4c(c3)OCCO4)sc2n1 | nt | ? | ? | -25.5% | i | -16.8%
NC(=S)N/N=C/c1ccc(C(F)(F)F)cc1 | -27.5% | 16.4µM* | 20.6µM* | -22.1% | i | -29.4%
COc1cc2cnc(-c3ccccc3)c(-c3ccc(C(F)(F)F)cc3)c2cc1OC | ? | ? | ? | -34.7% | ? | 11.2µM*
Cc1c(NS(=O)(=O)c2cc(C(=O)N(C)Cc3ccccc3)ccc2Cl)c(=O)n(-c2ccccc2)n1C | -7.8% | ? | ? | -17.9% | i | 12.6%
CC(=O)Nc1ccc(S(=O)(=O)N2CCC(C(=O)O)CC2)cc1 | 5.9% | -0.6% | -7.5% | 4.5% | i | 12.1%
Cc1ccc(C)c(N2CCN(S(=O)(=O)c3ccc4c(c3)C(C)(C)C(=O)N4C)CC2)c1 | -24.4% | 23.1µM* | ? | -22.4% | i | ?
CCOc1cc(NC(=O)C2CC2)c(OCC)cc1NC(=O)c1ccccn1 | -0.3% | 18.4µM* | 18.4µM* | -5.7% | i | -0.4%
CCC(c1nnnn1-c1ccc(OC)cc1)N1CCN(C/C=C/c2ccccc2)CC1 (centres undefined) | -19.0% | ? | 20.6µM* | -7.1% | i | ?
CCCC1=NN(c2ccc([N+](=O)[O-])cc2)C(=O)/C1=C\N(C)C | 55.3% | -20.0% | -23.2% | -48.4% | i | ?
CN(C)c1ccc(NC(=O)CSc2nc(N)c(C(=O)Nc3ccc(N(C)C)cc3)s2)cc1 | 18.0% | 12.6µM* | 10µM* | -19.9% | i | -16.7%
CC(C(=O)c1ccc(-c2ccccc2)cc1)[n+]1cccc(C(N)=O)c1 (centres undefined) | -3.1% | -10.0% | 11.1% | -0.8% | i | 19.8%
CCN(CC)S(=O)(=O)c1ccc2c(c1)N(CC(=O)NCCCN1CCN(c3ccccc3F)CC1)C(=O)CO2 | nt | ? | 23.1µM* | -1.5% | nt | ?
CCCC(C(=O)NC1CCCC1)N(C(=O)Cn1nnc(-c2ccc(C)o2)n1)C1CCCC1 (centres undefined) | -1.1% | ? | ? | 7.3% | i | 2.8%
CCOC(=O)C1CCN(C(=O)C2CC(=O)N(c3ccc4c(c3)OCCO4)C2)CC1 (centres undefined) | -2.5% | 19.3% | -14.2% | -3.0% | i | -4.5%
COCCSc1nnc(NC(=O)c2ccc(OC)c([N+](=O)[O-])c2)s1 | nt | 8.6% | 2.5% | 4.9% | i | 0.2%
COc1cccc(Cc2nc3ccccc3nc2SCC(=O)NCc2ccc(C)cc2)c1 | nt | ? | ? | 2.7% | nt | -0.2%
Cc1ccc(-c2nnc(Nc3ccc(S(N)(=O)=O)cc3)c3ccccc23)cc1S(=O)(=O)N1CCCCC1 | 9.1% | -0.2% | -17.6% | -1.6% | i | ?
COc1ccc(C(=O)NNC(=O)C2CCN(S(=O)(=O)c3ccc(C)cc3)CC2)cc1 | -3.6% | -1.5% | -0.1% | -12.0% | i | -17.6%
O=C(C1CCN(S(=O)(=O)c2cccc3nonc23)CC1)N1CCCCC1 | 3.2% | -9.5% | -1.1% | -1.9% | i | -9.7%
O=C(CCCCCCC(=O)Nc1ccc([C@H]2O[C@@H](CSc3nc(-c4ccccc4)c(-c4ccccc4)o3)C[C@@H](c3ccc(CO)cc3)O2)cc1)NO | 66.2% | nt | nt | nt | nt | nt
CC(C)(C)OC(=O)N1CCN(C(=O)OCC2c3ccccc3-c3ccccc32)CC1C(=O)O (centres undefined) | 2.1% | ? | 23.1µM* | -14.3% | i | -1.9%
O=C(C1CCCN1S(=O)(=O)c1ccc(Cl)cc1)N1CCN(c2ccccc2)CC1 (centres undefined) | 2.7% | ? | -5.7% | -69.9% | i | 0.0%
SMILES | ATXN2 expr inh | DT40 TDP1 no CPT | DT40 TDP1 CPT | HepG2 tox | S2 tox | TGFb inhibitor
CCOC(=O)c1ccc(CNc2ncnc3nc[nH]c23)cc1 | nt | 11.2µM* | 3.98µM* | -10.3% | nt | ?
Cc1nn(Cc2ccccc2)c2c1C(c1ccncc1)C(C#N)=C(N)O2 (centres undefined) | 9.1% | 23.1µM* | 20.6µM* | -5.4% | i | 0.2%
O=C(Nc1cc(C(F)(F)F)ccc1-n1cncn1)c1ccc([N+](=O)[O-])o1 | ? | 20.6µM* | 10.3µM* | -40.1% | ? | ?
CCN(C(=O)c1cc2c(s1)-c1ccccc1OC2)c1cccc(C(F)(F)F)c1 | 5.7% | 18.4µM* | 18.4µM* | -15.4% | i | 1.5%
CCOC(=O)c1cc(-c2ccc(F)cc2)n(CCC(=O)Nc2ccccc2OC)c1C | nt | 20.6µM* | ? | -30.9% | nt | ?
COc1ccc(OC)c(S(=O)(=O)N2CCCC(N3CCN(c4ccccc4)CC3)C2)c1 (centres undefined) | -14.1% | 25.9µM* | ? | 4.0% | i | 1.3%
Cc1ccc2cc(CN(Cc3nnnn3C3CCCCC3)CC3CCCO3)c(=O)[nH]c2c1 (centres undefined) | -8.6% | 16.4µM* | 14.6µM* | -22.4% | ? | -33.4%
CC(C)C[C@H]1CN(CCCC[C@H]2CNC(=O)C(=O)N2CC2CCCCC2)C(=O)C(=O)N1Cc1ccccc1 | 21.6% | ? | ? | nt | i | nt
O=C(Cn1c(=O)n(-c2ccccc2)c(=O)c2c3c(sc21)CCC3)c1ccc(F)cc1 | -5.5% | -69.4% | ? | 2.4% | ? | -5.7%
CCc1nnc(NC(=O)C(C)Sc2ccccc2)s1 (centres undefined) | -17.2% | -26.0% | -24.2% | -14.2% | i | -1.2%

High-throughput results as filed in PubChem.
